From PubChem BioAssay AID504652 (National Center for Advancing Translational Sciences (NCATS), 2011)
Where “and” joins values, the source holds several entries; their conditions need not be identical. Equal entries are not always repeated. Screen size: about 360,000 compounds; about 11,000 (3.1%) were called active. What follows is part of a selection rich in actives, with near analogues and random picks from the rest. Unmarked numbers belong to inactive results. Cut-off read from the data, not from the text of the source: active = activity change below about -30%; inactive = the rest.

target: D(1A) dopamine receptor (Homo sapiens) (UniProt P21728); assay: Antagonist of Human D 1 Dopamine Receptor: qHTS; settings: HEK293 TREx D1 cells, calcium flux, dopamine EC80; at 10 µM; hits give low values
In short: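 Antagonism measured as reduced calcium response to an EC80 dopamine addition following 180 s compound pre-read; cells were inducible HEK293 Trex D1 plated overnight at 30 C, read kinetically at 1 cycle/sec.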
% is set by controls: 0 for no effect and ±100 for the full control effect.

D(1A) dopamine receptor (Homo sapiens), sequence (P21728 whole entry, looked up): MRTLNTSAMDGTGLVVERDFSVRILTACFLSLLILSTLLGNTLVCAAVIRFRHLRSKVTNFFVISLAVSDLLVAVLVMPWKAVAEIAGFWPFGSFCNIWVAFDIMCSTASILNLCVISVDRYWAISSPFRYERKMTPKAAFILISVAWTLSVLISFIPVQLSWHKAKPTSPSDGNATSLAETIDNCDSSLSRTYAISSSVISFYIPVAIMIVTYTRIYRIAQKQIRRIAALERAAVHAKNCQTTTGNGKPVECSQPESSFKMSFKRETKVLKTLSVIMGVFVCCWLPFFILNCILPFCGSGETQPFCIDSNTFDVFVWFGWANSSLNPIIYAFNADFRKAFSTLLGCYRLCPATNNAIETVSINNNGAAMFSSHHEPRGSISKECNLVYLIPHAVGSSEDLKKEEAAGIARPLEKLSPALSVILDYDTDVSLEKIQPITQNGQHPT

| Structure (SMILES) | activity change, negative = inhibition |
| --- | --- |
| O=C(COC(=O)Cc1ccccc1F)NCCc1ccccc1 | -27% |
| CC(=O)c1ccc(NC(=O)CSc2c(C(C)C)cnc3c2c(=O)n(C)c(=O)n3C)cc1 | 1.89% |
| O=[N+]([O-])/C=C/c1ccc2c(ccn2Cc2ccccc2)c1 | -37.9% (active) |
| OCC1(CCc2ccccc2)CCN(Cc2ccc3nsnc3c2)CC1 | -86% (active) |
| CCOC(=O)c1c(NC(C)=O)c2c3c(sc2n1Cc1c(C)cc(C)cc1C)CCCC3 | 27.5% |
| N#Cc1nc(/C=C/c2ccc(F)cc2)oc1NCc1ccc(F)cc1 | 4.43% |
| CCOC(=O)C1CCN(c2ncnc3c2c(-c2ccccc2)cn3-c2cccc(C)c2)CC1 | 7.99% |
| COC(=O)c1ccc(Nc2ncnc3sccc23)cc1 | -42.9% (active) |
| COc1ccccc1CNS(=O)(=O)c1ccc2c(c1)NC(=O)CS2 | 7.86% |
| CCCCn1c(CNC(=O)C23CC4CC(CC(C4)C2)C3)nnc1SCC(=O)Nc1ccc(C)cc1 | 1.21% |
| O=C(NCc1ccco1)c1ccc([N+](=O)[O-])cc1Cl | -6.24% |
| Cc1ccc(Cl)cc1NC(=O)CCS(=O)(=O)c1ccc(Br)s1 | 6.29% |
| Cc1ccc(SCC(=O)Nc2ccc3oc(-c4ccccc4F)nc3c2)cc1 | -5.46% |
| CCOc1ccc(N(CC(=O)NCCOc2ccccc2OC)S(=O)(=O)c2ccccc2)cc1 | -9.44% |
| COc1ccc(OCCn2cc(C(=O)C3CCCCC3)c3ccccc32)cc1 | 10.3% |
| Nn1c(SCC(=O)NC2CCCC2)nnc1-c1ccccc1F | 10.8% |
| CN(C)CC/C=C1\c2ccccc2CSc2ccccc21 | -62.1% (active) |
| CC(C)CNC(=S)Nc1ccc(F)cc1 | 12.4% |
| COc1ccc(C2=NOC(COC(=O)c3ccc4ccccc4n3)C2)cc1 (stereo unspecified) | -39.5% (active) |

| Structure (SMILES) | activity change, negative = inhibition |
| --- | --- |
| N#Cc1c(NC(=O)C2CCCO2)sc2c1CCCCC2 (stereo unspecified) | -19.1% |
| COc1ccc(N2CCN(C(=O)c3ccc(N4CCCCS4(=O)=O)cc3)CC2)cc1 | -28.7% |
| COc1ccccc1CNC(=O)C1CCN(c2nc3ccccc3o2)CC1 | 15.4% |
| CC(C)(C)NC(=O)NC(=O)COC(=O)Cc1c(F)cccc1Cl | -21% |
| CCN(CC)S(=O)(=O)c1ccc(C(=O)N=c2sc3cccc(OC)c3n2C)cc1 | -7.05% |
| CCCCN1C(=O)c2[nH]nc(-c3ccccc3O)c2C1c1cccc(OCc2ccccc2)c1 (stereo unspecified) | 6.88% |
| CC1=CC(=C(C#N)c2nc3ccccc3s2)C=C(C)N1c1ccc(F)cc1F | -3.42% |
| CCOC(=O)c1cc2c(=O)n3ccccc3nc2n(Cc2ccco2)c1=NC(=O)c1ccc(F)cc1 | -29.5% |
| Cc1ccc2nc(N(CCN(C)C)C(=O)C3=COCCO3)sc2c1 | -34.5% (active) |
| O=S(=O)(c1ccc(Br)cc1)c1nnn2c1nc(N1CCOCC1)c1sccc12 | 0.25% |
| Cc1ccc(O)c(NC(=O)CCS(=O)(=O)c2nc(-c3ccc4c(c3)OCO4)cc(C(F)(F)F)n2)c1 | -20.8% |
| O=C(NCc1ccccc1Cl)c1cccn1-c1nnc(N2CCCCC2)s1 | -10.7% |
| CCCCn1cc(S(=O)(=O)c2ccc(OCC)cc2)c(=O)c2cc(OC)c(OC)cc21 | 4.22% |
| CCCn1nc(Oc2nc(NC(C)C)nc(N(C)C)n2)ccc1=O | -79.5% (active) |
| CCc1ccc(NC(=O)CCS(=O)(=O)c2cc3c(cc2Cl)NC(=O)CO3)cc1 | -16.7% |
| CCCn1c2ccccc2c2cnn(CC(=O)N3CCCC(C(=O)OCC)C3)c(=O)c21 (stereo unspecified) | 13.4% |
| CCc1ccc(NC(=O)CN2C(=O)C(c3ccccc3)=NC23CCCCCC3)cc1 | -6.53% |
| Cc1ccc(NC(=O)c2ccc(S(=O)(=O)NCC3CCCO3)cc2)cc1C (stereo unspecified) | -12% |
| CCc1ccc(CNC(=O)c2cc3cc4ccc(OC)cc4nc3o2)cc1 | 2.97% |

| Structure (SMILES) | activity change, negative = inhibition |
| --- | --- |
| O=C1CCCc2cc(S(=O)(=O)N3CCCC(C(=O)NCc4ccccc4)C3)ccc2N1 (stereo unspecified) | -3.91% |
| O=C(NC1CCN(Cc2ccccc2)CC1)c1ccc(Cn2c(=O)c3ccccc3n(Cc3cccc(F)c3)c2=O)cc1 | 2.59% |
| CSc1ncccc1C(=O)NCc1ccccc1Cl | -34.3% (active) |
| COc1ccccc1NC(=O)[C@H](COCc1ccccc1)NC(=O)OC(C)(C)C | -13.2% |
| COC(=O)c1c(NC(=O)C(C)Oc2ccc(Cl)c(C)c2)sc(C)c1C (stereo unspecified) | 14.5% |
| Cc1c(C(=O)CN2CCOCC2)[nH]c2ccccc12 | -9.55% |
| NC1=NC(c2cc(F)cc(F)c2)n2c(nc3ccccc32)N1 (stereo unspecified) | 0.602% |
| CC1CN(CCOc2ccccc2[N+](=O)[O-])CC(C)O1 (stereo unspecified) | -11.6% |
| O=C(NCCc1c[nH]c2ccc(Cl)cc12)c1ccc([N+](=O)[O-])cc1 | -40.2% (active) |
| Cc1cc(Cl)ccc1OCCCC(=O)Nc1cccc(-n2cnnn2)c1 | -32.2% (active) |
| CCOc1ccc(NC(=O)N(CCC(C)C)C(C)c2ccco2)cc1 (stereo unspecified) | -66.3% (active) |
| COc1ccccc1CNC(=O)CCn1c(=O)c2ccccc2n(CC(=O)Nc2ccc(Br)cc2F)c1=O | 0.197% |
| CCOC(=O)c1cccc(NS(=O)(=O)c2cn(C)c(C)n2)c1 | 0.648% |
| Cc1nn(-c2nc(-c3ccccc3)cc(C(F)(F)F)n2)c(C)c1Cl | 5.82% |
| Cc1cc(C)cc(NC(c2nnc(-c3cccc(F)c3)o2)c2ccc(F)cc2Cl)c1 (stereo unspecified) | 12.4% |
| CC1=C(c2ccc(C)cc2)S(=O)(=O)NC1=NCCCN1CCN(c2cc(C)ccc2C)CC1 | 10.4% |
| COc1ccccc1NC(=O)CCC(=O)N1CC(C)Oc2ccc(C)cc21 (stereo unspecified) | 7.34% and 2.65% |
| COc1cccc(-n2ccn(CC(=O)NCc3ccc(C)cc3)c(=O)c2=O)c1 | -17.3% |
